Screening results as filed in PubChem.
Rows were chosen to be rich in hits. Some 1.6% of all compounds tested hit in one or more screens of this group.
KCNQ2 inh: KCNQ2 (rat) channel inhibition; AID 2156; 310,000 tested, 1.1% active; B-score at 10 µM; CHO-K1 KCNQ2, FluxOR thallium flux, 20 min; stronger effect = lower value;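 active means fluorescence ratio B-score at most minus 3 library SDs, with starting brightness B-score within 2 library SDs, cut at about -5.5 in these data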
Target sequence (O88943 whole entry, looked up): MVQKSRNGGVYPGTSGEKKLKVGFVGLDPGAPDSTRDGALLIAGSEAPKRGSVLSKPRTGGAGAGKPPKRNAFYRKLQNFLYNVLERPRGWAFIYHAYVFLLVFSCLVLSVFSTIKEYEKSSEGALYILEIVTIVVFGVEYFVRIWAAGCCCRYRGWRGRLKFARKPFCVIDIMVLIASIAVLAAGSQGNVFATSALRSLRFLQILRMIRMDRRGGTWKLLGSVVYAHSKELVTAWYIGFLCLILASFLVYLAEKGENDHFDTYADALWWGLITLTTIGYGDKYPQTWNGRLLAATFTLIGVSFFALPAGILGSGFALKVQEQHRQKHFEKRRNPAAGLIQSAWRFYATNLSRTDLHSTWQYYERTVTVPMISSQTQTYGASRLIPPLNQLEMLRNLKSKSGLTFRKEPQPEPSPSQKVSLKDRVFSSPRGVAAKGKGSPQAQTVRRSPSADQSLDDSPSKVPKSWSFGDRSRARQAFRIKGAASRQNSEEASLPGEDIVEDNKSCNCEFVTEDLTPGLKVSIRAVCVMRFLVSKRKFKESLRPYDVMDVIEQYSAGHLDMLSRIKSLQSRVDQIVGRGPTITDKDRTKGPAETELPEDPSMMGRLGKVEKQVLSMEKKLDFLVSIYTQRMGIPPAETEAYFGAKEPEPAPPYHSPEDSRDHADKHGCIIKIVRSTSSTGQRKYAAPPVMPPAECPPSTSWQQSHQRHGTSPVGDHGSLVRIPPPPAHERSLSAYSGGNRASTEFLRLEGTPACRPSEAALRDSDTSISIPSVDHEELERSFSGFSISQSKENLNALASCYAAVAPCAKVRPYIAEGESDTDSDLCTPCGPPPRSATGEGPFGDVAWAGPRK
KCNQ2 pot: KCNQ2 (rat) channel potentiation; O88943; CHO-K1 KCNQ2, FluxOR thallium flux fluorescence; stronger effect = higher value; B-score at 10 µM; 310,000 tested, 0.54% active; AID 2239;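 active means fluorescence ratio B-score at least 3 SD of library B-scores, with initial fluorescence B-score within 3 of them, cut at about 5.3 in these data; same plate scores as AID 2156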;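 further: B-score of peak minus minimum over baseline fluorescence ratio after K+ and Tl+ stimulus; positive B-score means potentiation of KCNQ2 with more thallium influx and brighter signal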
KCNQ2 inh conf: rat KCNQ2 channel inhibition, confirmatory screen; shares compounds with KCNQ2 inh; KCNQ2-expressing cells, thallium flux; stronger effect = lower value; activity change, negative = inhibition, % at 10 µM; 1,000 tested, 57% active;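 further: 0% = vehicle wells and values are ratio percent relative to vehicle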
KCNQ1 spec: selectivity of KCNQ2 inhibitors against human KCNQ1. shares compounds with KCNQ2 inh. KCNQ1-expressing cells, FluxOR thallium flux fluorescence; stronger effect = lower value. activity change, negative = inhibition, % at 10 µM. 1,000 tested, 15% active. AID 493026;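 active means activity change at least 3 SD of negative controls below their mean in both duplicate wells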;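 further: CHO cells stably transfected with KCNQ1 and depolarized by potassium stimulus; peak minus minimum fluorescence over baseline after thallium addition; 0% = vehicle negative control and -100% = blank without thallium stimulus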
CHO parental ctr: KCNQ2 inhibitor counter-screen hit in parental CHO cells; shares compounds with KCNQ2 inh; thallium flux counter-screen; stronger effect = lower value; activity change, % at 10 µM; 1,000 tested, 14% active;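 further: 0% = vehicle negative controls with stimulus buffer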
KCNQ2 patch conf: rat KCNQ2 inhibition confirmed by electrophysiology; KCNQ2-expressing cells, automated patch clamp current; shares compounds with KCNQ2 inh; 550 tested, 49% active; calls only at 10 µM; AID 588531
* marks the source's active call; other numbers are inactive results; i = inactive; . = not tested or not shown; + = active, no number. Unless noted, how the calls were made is not given here.

SMILES	KCNQ2 inh	KCNQ2 pot	KCNQ2 inh conf	KCNQ1 spec	CHO parental ctr	others
CC1CCCC(C)N1C(=O)COc1ccc(C(=O)N/N=C/c2ccc(C(=O)O)cc2)cc1 (configuration not stated)	i	.	.	.	.
O=C(COc1ccc2c(-c3ccccc3)cc(=O)oc2c1)Nc1cccnc1	i	0.4	.	.	.
O=C(COC(=O)CC12CC3CC(CC(C3)C1)C2)Nc1cccnc1Cl	-7.3*	-7.3	-38%*	i	i	KCNQ2 patch conf=+
CCN(c1ccc(OC)cc1)S(=O)(=O)N1CCCC(C(=O)NCc2ccccc2Br)C1 (configuration not stated)	-10*	-10	i	i	i
Cn1c(COc2cccc3ccccc23)nnc1SCC(=O)OC1CCCCC1	i	.	.	.	.
O=C(COC(=O)c1cccc(Cl)c1)NCCN1C(=O)CSC1=O	i	0.05	.	.	.
CCOC(=O)c1c(C)[nH]c(C(=O)NCc2ccco2)c1C	i	.	.	.	.
O=C(OCc1ccccc1Cl)c1ccccc1C(=O)c1ccccc1	-8.3*	-8.3	-36%*	-36%*	-34%*	KCNQ2 patch conf=i
C=CCn1c(COc2ccccc2)nnc1SCC(=O)N/N=C/c1ccc(C)cc1	i	.	.	.	.
Cc1ccc2c(cnn2C(=O)CCC(=O)NC2CCCCC2)c1	i	0.93	.	.	.
O=C(CCn1cnc2ccccc2c1=O)Nc1ccc(S(=O)(=O)N2CCCC2)cc1	i	0.11	.	.	.
Cc1c(Cc2ccccc2)c(=O)oc2c(CN(C)C)c(O)c(Cl)cc12	i	0.93	.	.	.
COC(=O)[C@H](CC(C)C)NC(=O)NC1CCCc2ccccc21 (some centres not stated)	-7.5*	-7.5	-28%*	i	i	KCNQ2 patch conf=+
N/N=c1\sc2ccccc2n1-c1ccccc1	i	.	.	.	.
Cc1ccc(C(c2nnnn2C2CCCCC2)N(C)C2CCCCC2)cc1 (configuration not stated)	-8.3*	-8.3	i	i	i
COc1ccc(/C=C2\CCC/C(=C\C=N\N(C)C)C2=O)cc1	i	.	.	.	.
CCn1c(CCNC(=O)c2ccc(C)cc2)nnc1SCc1ccc(Cl)c(Cl)c1	i	.	.	.	.
CCCCC(=O)Nc1ccccc1C(C)C	i	0.77	.	.	.
CCC(C(=O)NCCc1ccc(S(N)(=O)=O)cc1)c1ccccc1 (configuration not stated)	i	0.61	.	.	.
COc1cccc(-c2cc(C(=O)Nc3ccccc3)c3ccccc3n2)c1	-9.1*	-9.1	i	i	i
Clc1ccc(-c2nnc(-c3ccccc3)c(-c3c[nH]c4ccccc34)n2)cc1	i	1.1	.	.	.
COc1cccc(NC(=O)C(C)SCc2ccccc2)c1 (configuration not stated)	i	0.63	.	.	.
Cc1cc(Br)c2c(c1)C(O)(N1CCCCC1C)C(=O)N2 (configuration not stated)	i	0.47	.	.	.
N#Cc1nc(Cc2cccc3ccccc23)oc1N1CCOCC1	i	0.03	.	.	.
Cc1cc(C)c2nc(N3CCCC(C(=O)NC4CCCC4)C3)sc2c1 (configuration not stated)	i	1.7	.	.	.
SMILES	KCNQ2 inh	KCNQ2 pot	KCNQ2 inh conf	KCNQ1 spec	CHO parental ctr	others
COc1cc(C(=O)Nc2ccccc2N2CCCCC2)cc(OC)c1OC	-7.4*	-7.4	-39%*	-28%*	i	KCNQ2 patch conf=+
O=C(CN1CCN(S(=O)(=O)c2ccc(F)cc2)CC1)NC1CCCC1	i	2	.	.	.
COc1ccc(-c2cnc3n2CCCCC3)cc1	i	.	.	.	.
CCOC(=O)CSc1nc(CC)nc2ccccc12	i	1.2	.	.	.
COc1ccc(S(=O)(=O)N2CCOC2CNC(=O)C(=O)NCc2ccc3c(c2)OCO3)cc1 (configuration not stated)	i	0.03	.	.	.
CSc1ccc(CN(C)C(=O)c2cc(=O)[nH]c3ccccc23)cc1	i	0.34	.	.	.
Cc1ccc(-n2cc(C(=O)c3cc(Cl)ccc3O)cc(C#N)c2=O)cc1	i	.	.	.	.
COC(=O)CCC(=O)N1CCCC(CO)(Cc2ccccc2F)C1 (configuration not stated)	i	.	.	.	.
COC(=O)c1cn(NC(=O)c2cccc(N(C)C)c2)c(=O)c2ccccc12	-7.8*	-7.8	-45%*	-36%*	-30%*	KCNQ2 patch conf=+
Cc1nc2nc(SCc3ccccc3)[nH]n2c(=O)c1CCC(C)C	i	.	.	.	.
Cc1cccc(C)c1OC1(c2ccccc2)OC(=O)c2ccccc21 (configuration not stated)	-8.6*	-8.6	i	i	i
COc1cccc2c(=O)cc(C)n(CC(=O)Nc3cccc(C)c3)c12	i	2.3	.	.	.
O=[N+]([O-])c1cccc(OCCN2CCC(Cc3ccccc3)CC2)c1	-8.2*	-8.2	i	i	i
O=C(COC(=O)c1cc(Br)ccc1O)Nc1cccnc1Cl	i	0.51	.	.	.
Cc1ccc(CC(=O)O/N=C(\N)Cc2ccc([N+](=O)[O-])cc2)cc1	i	.	.	.	.
OCCN1CCN(C2Cc3cc(Cl)ccc3Sc3ccc(Cl)cc32)CC1 (configuration not stated) (tested in a mixture with another compound)	i	.	.	.	.
COc1ccc(Cl)cc1NC(=S)NCCc1ccc(F)cc1	-8.7*	-8.7	-36%*	-34%*	-30%*	KCNQ2 patch conf=+
C=CCn1c(SCc2csc(C)n2)nc2sc3c(c2c1=O)CCC(C)C3 (configuration not stated)	i	.	.	.	.
O=c1c2ccccc2nc(COc2ccccc2)n1/N=C/c1ccco1	-10*	-10	i	i	i
O=C(c1ccc(F)cc1)N1CCCCC(S(=O)(=O)c2ccccc2)C1=O (configuration not stated)	i	.	.	.	.
Cc1ccc(C(CCN(Cc2ccccc2)C(=O)c2ccco2)c2ccco2)cc1 (configuration not stated)	-8*	-8	-27%*	i	i	KCNQ2 patch conf=i
CC(C)c1nc(SCC(=O)Nc2nccs2)c2ccccc2n1	i	0.11	.	.	.
CC1=CCC2(CO)COC(c3ccccc3O)C1C2 (configuration not stated)	i	2.4	.	.	.
OCCNCCNCc1ccccc1OCc1ccccc1	i	.	.	.	.
COc1ccccc1CNC(=O)C(CC(C)C)NC(=O)C1CCC(C)CC1 (configuration not stated)	-8.2*	-8.2	-28%*	i	i	KCNQ2 patch conf=+
SMILES	KCNQ2 inh	KCNQ2 pot	KCNQ2 inh conf	KCNQ1 spec	CHO parental ctr	others
O=C(c1cnn2c(-c3ccccc3)cc(-c3ccccc3)nc12)N1CCN(Cc2ccccc2)CC1	-8.9*	-8.9	-28%*	i	i	KCNQ2 patch conf=i
COc1cc(OC)cc(C(=O)Nn2cc(C(=O)Nc3ccccc3F)c3ccccc3c2=O)c1	-7.1*	-7.1	i	i	i
Cc1ccc(CS/C(Nc2ccccc2C)=C(\C#N)C(=O)NCc2ccco2)c(C)c1	i	.	.	.	.
CCc1cc2c(CN3CCN(CCO)CC3)cc(=O)oc2cc1O	i	0.97	.	.	.
CCCCc1nc(SCCOC)c2c(=O)n(C)c(=O)n(C)c2n1	i	2	.	.	.
COc1ccc2nc(NC(=O)C3CCN(C(=O)c4ccco4)CC3)sc2c1	i	.	.	.	.
